Laboratory results published in PubChem BioAssay (NCI).
The panel holds about 83,000 compounds, 20% with a hit somewhere; the sample as a whole holds those more often.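 Plates (96-well) were seeded with cells, treated with compound at one concentration, and incubated for 48 hours before percent growth was determined.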 Values without a mark were called inactive. Calls of active or inactive are those of the source. The calls were made as follows: active = growth percent below 10; inactive = the rest.

Assays:
Assay in all cases: NCI-60 one-dose screen, 48 h (100 = growth as untreated, 0 = no growth, -100 = all killed)
Conditions in all cases: 10 µM unless noted
RPMI-8226 leukemia = test system: RPMI-8226 leukemia
OVCAR-8 ovarian = test system: OVCAR-8 ovarian
OVCAR-5 ovarian = test system: OVCAR-5 ovarian
OVCAR-4 ovarian = test system: OVCAR-4 ovarian
SK-OV-3 ovarian = test system: SK-OV-3 ovarian
IGROV1 ovarian = test system: IGROV1 ovarian
OVCAR-3 ovarian = test system: OVCAR-3 ovarian
HS 578T breast = test system: HS 578T breast
NCI/ADR-RES ovarian = test system: NCI/ADR-RES ovarian
T-47D breast = test system: T-47D breast

| Compound | growth (RPMI-8226 leukemia) | growth (OVCAR-8 ovarian) | growth (OVCAR-5 ovarian) | growth (OVCAR-4 ovarian) | growth (SK-OV-3 ovarian) | growth (IGROV1 ovarian) | growth (OVCAR-3 ovarian) | growth (HS 578T breast) | growth (NCI/ADR-RES ovarian) | growth (T-47D breast) |
| --- | --- | --- | --- | --- | --- | --- | --- | --- | --- | --- |
| O=CN1N=C(c2ccc(Cl)cc2)CC1c1cccc(Nc2ccnc3cc(C(F)(F)F)ccc23)c1 (stereo not given) | 26.4% | 52.8% | 99.7% | 36.1% | 72.4% | 74.2% | 62.2% | 87.7% | 55.4% | 42.6% |
| O=C1c2ccccc2C(=O)c2c1oc1c2c(=O)[nH]c2ccc(Cl)cc21 | 4.83% (active) | -27.5% (active) | 52.7% | -42% (active) | 1.64% (active) | -3.63% (active) | -68.4% (active) | -7.55% (active) | 22.3% | -58.1% (active) |
| O=C(Nc1cccc(-c2cccc(F)c2)c1)C1CCN(Cc2cccc3cccnc23)CC1 | 19% | 72% | 82.9% | 51.6% | 68.3% | 62.7% | 60.8% | 60.9% | 73% | 29% |
| O=Cc1[nH]c(Sc2ccccc2)c2ccccc12 | 7.59% (active) | 68.6% | 87.4% | 58.3% | 83.5% | 88.2% | 50.4% | 64.9% | 69.7% | 44.1% |
| COc1ccc2c(c1)C1(C(=O)N2)C(C#N)=C(c2ccccc2)Nc2c1c(-c1ccccc1)nn2-c1ccccc1 (stereo not given) | 67.6% | -10.9% (active) | 83.1% | -1.01% (active) | 78.8% | 49.6% | -69.2% (active) | 40% | 92.7% | 63.4% |
| O=c1[nH]c(-c2cccc(F)c2)cc2cc(F)ccc12 | 22.5% | 30.2% | 48.4% | 63.4% | 26.1% | 40.1% | -11.9% (active) | 34.7% | 6.86% (active) | 49.8% |
| NS(=O)(=O)c1ccc(C2C3=C(CCCC3=O)OC3=C2C(=O)c2ccccc2C3=O)cc1 (stereo not given) | -35.8% (active) | -14.5% (active) | -53.1% (active) | -96.6% (active) | -23.9% (active) | -52.3% (active) | -66.1% (active) | -5.38% (active) | 56.9% | -50.7% (active) |
| O=C1C(=O)c2c(nc3ccc(Br)cn23)-c2ccccc21 | -47.6% (active) | -90.7% (active) | -76.9% (active) | -95.1% (active) | -97.6% (active) | -51.5% (active) | -51.4% (active) | -52.2% (active) | -31.4% (active) | -59.8% (active) |
| COC(=O)c1nc(-c2ccccc2)oc1S(=O)(=O)n1nc(C)cc1N | 53.2% | 95.3% | 103% | 104% | 106% | 61% | 20.4% | 93.6% | 101% | 22.5% |
| C/C(=N/Nc1nc2ccccc2n1C)c1ccccn1 | -17.5% (active) | 0.773% (active) | 35.3% | 20.8% | -0.894% (active) | 18% | 10.3% | 44.5% | -7.51% (active) | 8.05% (active) |
| COc1ccc(Nc2nc(SCC(C)C)nc(-c3ccc(F)cc3)c2C#N)cc1 | 88% | 89.4% | 94.3% | 80.9% | 73.4% | 71.4% | 21% | 79.1% | 40.3% | 65% |
| COCCOC(=O)COc1ccc(OC)cc1 | 97.3% | 101% | 104% | 94.2% | 112% | 101% | 95.4% | 101% | 104% | 120% |
| CCOc1ccc(C2N(c3cc(OC)c(OC)c(OC)c3)C(=O)C2(F)F)cc1 (stereo not given) | 14.6% | 43.2% | 66.5% | 49.6% | 71.9% | 37.8% | 7.25% (active) | 37.4% | 28.9% | 70% |
| Nc1c(C(=O)Nc2cccc3ccccc23)sc2nc3c(cc12)CCCCC3 | 24.9% | 21.4% | 44.1% | 56.6% | 29.1% | 44.3% | -25.2% (active) | 30% | 20.3% | 46.7% |
| O=C1Nc2ccc(Cl)cc2/C1=N/c1nc(-c2ccc(F)cc2)cs1 | 8.37% (active) | 45.3% | 75% | 32.2% | 56.4% | 25.6% | 39.2% | 38.5% | 79.8% | 25.3% |
| COC(=O)c1ccc(NC(=O)CSc2nc(-c3ccc(F)cc3)nc3ccccc23)cc1 | 44.9% | 82.2% | 107% | -31.5% (active) | 90.9% | 90.9% | 16.8% | 82.8% | 88% | 67.7% |
| C=C1C(=O)O[C@H]2[C@H]1CC/C(COC(=O)CCCCCCCC(=O)OC/C1=C/CC[C@@]3(C)O[C@H]3[C@H]3OC(=O)C(=C)[C@@H]3CC1)=C\CC[C@@]1(C)O[C@@H]21 | 3.72% (active) | 1.92% (active) | 44.4% | 26.7% | 101% | -13.3% (active) | 2.34% (active) | 9.65% (active) | 28.6% | -30.2% (active) |
| CCC[S@](=O)c1ccc2nc(NC(=O)OC)[nH]c2c1 | 96.4% | 84.9% | 101% | 104% | 74.5% | 97.1% | 104% | 102% | 106% | 87.7% |
| O=C(Nc1nccs1)c1noc2ccccc12 | 90.4% | 94.7% | 103% | 88.4% | 92.2% | 84.1% | 110% | 97% | 106% | 57.5% |
| C[C@H]1[C@H](C)CC[C@]2(C(=O)OCCCC[P+](c3ccccc3)(c3ccccc3)c3ccccc3)CC[C@]3(C)C(=CC[C@@H]4[C@@]5(C)CC[C@H](OC(=O)C(Cl)Cl)C(C)(C)[C@@H]5CC[C@]43C)[C@H]12 | -53.3% (active) | -36.8% (active) | -52.2% (active) | -12.1% (active) | -15.5% (active) | -51.8% (active) | -88.8% (active) | -20.1% (active) | 36.8% | -23.8% (active) |
| CCCCOc1nc2ccc(C)cc2cc1/C=C/C(=O)/C=C/c1ccc2c(c1)OCO2 | 5.04% (active) | 38.7% | 131% | 95.4% | 106% | 90.3% | 74.6% | 101% | 91.7% | 62.7% |
| C=CCn1c(SCC(=O)Nc2ccc(C(=O)/C=C/c3cc(OC)c(OC)c(OC)c3)cc2)nnc1-c1ccccc1 | 5.73% (active) | 86.8% | 128% | 111% | 110% | 86.9% | 82.3% | 102% | 102% | 78.8% |
| CC(C)NS(=O)(=O)c1cccc(-c2ccc3c(=O)n(CCCN)c4c(c3c2)C(=O)c2ccccc2-4)c1 | 102% | 97.6% | 109% | 85.2% | 107% | 102% | 99% | 105% | 98.6% | 103% |
| C=C1C(=O)O[C@H]2[C@H]1CC/C(COC(=O)c1cc3ccccc3o1)=C\CC[C@@]1(C)O[C@@H]21 | -23.7% (active) | -12.6% (active) | -18.8% (active) | -10.5% (active) | 97.2% | -40.1% (active) | -87.4% (active) | -4.65% (active) | 14.2% | -48% (active) |
| Nc1c(C(=O)Nc2cccc3ccccc23)sc2nc3c(cc12)COCC3 | 59.6% | 57.9% | 87.9% | 73.4% | 38.6% | 49.1% | 19.8% | 35.8% | 26.8% | 57.1% |
| NCCN1CCNCC1 | 79.2% | 112% | 94% | 100% | 101% | 104% | 109% | 98% | 102% | 86.2% |
| Cc1nc2sc(C(=O)Nc3ccccc3Cl)c(N)c2cc1C(C)O (stereo not given) | 88.1% | 95% | 97.8% | 97.9% | 78.7% | 92.9% | 88.8% | 88.1% | 71.7% | 86.4% |
